SARS PLpro yeast – SARS-CoV PLP inhibition in yeast; AID 485353; S. cerevisiae expressing SARS-CoV PLpro, growth rescue; Potency, µM (highest dose often 32.9 µM), hits mostly activators; 330,000 tested, 0.19% active; calls by dose curve; further: nearly all actives have a fitted effect of over 55% in size
Pf growth 96h – inhibits malaria parasite growth, 96 h. 320,000 tested, 6.9% active. Potency, µM (series often up to 28.7 µM), hits mostly inhibitors. P. falciparum luciferase reporter growth, 96 h
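P. falciparum expressing integrated firefly luciferase, in erythrocytes at 2% hematocrit, 0.05% parasitemia, incubated with compounds 96 h at 37 C, 5% CO2. Growth inhibition read as loss of luminescence; two-generation exposure targets delayed-death apicoplast inhibitors.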
Sm TGR block – S. mansoni TGR enzyme inhibition. Q962Y6. purified TGR, DTNB reduction, TNB absorbance 405 nm. Potency, µM (titrated, usually from 114 µM), usual class: inhibitors. 360,000 tested, 3% active; further: nearly all actives have a fitted effect of over 60% in size
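TGR 20 nM + NADPH 100 uM (dispensed conc.), cpd preinc 15 min RT; start with NADPH (500 uM addition) then DTNB (15 mM addition). Kinetic TNB absorbance, 405 nm filter. Four-parameter Hill fit across titration.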
HCV inhibitor – inhibitors of hepatitis C virus infection; Potency, µM (highest dose often 41.8 µM), hits mostly inhibitors; AID 651820; 340,000 tested, 3.4% active; Huh7.5.1 HCVcc-Cre infection, luciferase reporter, 44 h
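Reporter virus HCVcc-Cre (~0.5 moi) infects cells exposed to compound; seeding density 1,000 cells/well with 4 h settling beforehand. Luminescence, 15 sec read, taken 44 h post-infection following a 15 min RT substrate incubation.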
Pf growth 48h – inhibits P. falciparum growth in the first generation, 48 h; AID 504832; P. falciparum luciferase growth in erythrocytes, 48 h; 310,000 tested, 5.9% active; Potency, µM (doses to about 28.7 µM), usual class: inhibitors
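First compound was added to culture medium, then infected red cells at 0.1% parasitemia and 2% hematocrit (final). After incubation at 37 C under 5% CO2, luciferase detection reagent was dispensed and light output recorded.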
HCMV antiviral – human cytomegalovirus inhibition; HFF cells, HCMV-luciferase reporter, 72 h; hits give low values; activity change, negative = inhibition, % at 57.5 µM; 410,000 tested, 4.5% active; in the data active means activity change below about -60%; inconclusive means no clear call, values can overlap the other calls; inactive means above about -39%
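HFF cells seeded 16 h at 37C, treated with compounds, infected with luciferase-reporter HCMV at MOI 1 PFU/cell; luciferase read at 72 h post infection, normalized to buffer-only and Salinomycin controls.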
Hits are given with their value; – = inactive; ? = inconclusive; · = not tested or not shown; [ ] = remark or other dose. Only some compounds are listed: those with a hit (about 15% of all), similar ones and a draw of the others. Unless noted, the call rests on the fitted dose curve; in most records, active means well fitted curve in the direction sought with a large enough effect; inconclusive means small, poorly fitted or top-dose-only effect, or another doubt; inactive means no such curve, though single readings can be large; an effect the other way counts as inactive or inconclusive.

SMILES	SARS PLpro yeast	Pf growth 96h	Sm TGR block	HCV inhibitor	Pf growth 48h	HCMV antiviral
Cc1cc2n(n1)SC(Nc1cc(Cl)ccc1Cl)N2 (configuration not stated)	–	–	16µM	–	–	–
Cc1ccc(-c2noc(CCC(=O)Nc3cccc(C(=O)NC4CC4)c3)n2)cc1	·	·	·	·	·	–
CN(C)CCCNc1oc(/C=C/c2ccc(F)cc2)nc1C#N	·	·	–	·	·	?
O=C(NCc1nnc(SCC(=O)N2CCCC2)o1)c1c(F)cccc1F	–	–	–	–	–	–
Cc1ccc(-n2c(=O)c3c(c4cc(C)ccc4n3C)n(CC(=O)Nc3c(C)cccc3C)c2=O)cc1	·	·	–	·	·	–
C=CCN1C(=O)S/C(=C/c2ccc(Sc3nc4ccccc4[nH]3)o2)C1=O	–	–	–	?	–	-92
COc1ccc(C(=O)N2c3ccc(F)cc3CCC2C)cc1OC (configuration not stated)	–	·	–	–	?	–
CCOc1ccc(C)cc1S(=O)(=O)n1nc(C)cc1C	–	–[5.75 µM]	–	–	–	–
O=C(O)CCc1ccc(-c2ccc(F)cc2)n1NC(=O)c1ccco1	–	–	40µM	–	–	–
CSCCC(NC(=O)COc1ccccc1)C(=O)N(C)Cc1cccc(F)c1 (configuration not stated)	–	–	–	–	?	–
Cc1ccc(NC(=O)COC(=O)C2CCN(c3ccc(C(F)(F)F)cn3)CC2)cc1	–	–	–	–	–	-73
CCOc1cc(C(c2c(C)[nH][nH]c2=O)c2c(C)[nH][nH]c2=O)cc([N+](=O)[O-])c1O	–	–	–	–	–	–
O=C(c1ccccc1)c1c[nH]c2cc3c(cc2c1=O)OCCO3	–	15µM	–	–	–	–
c1cn2c(NC3CCCCC3)c(-c3ccc(SC4CCCCC4)cc3)nc2cn1	–	?	–	–	3.7µM	–
N/C(=N\OS(=O)(=O)c1ccccc1)c1cccnc1	–	–	–	–	–	–
Cc1cc(C)c(NC(=O)Cn2nnc(-c3nc(-c4ccccc4)no3)c2N)c(C)c1	·	·	–	·	·	–
CC(=O)c1sc(NC(=O)c2ccc(Cl)cc2)nc1C	–	–	–	?	–	–
Cc1cc2nc(-c3cccc(Br)c3)c(CC3CCCCC3)n2c(C)c1Br	·	·	·	·	·	–
CCCC(C)NC(=O)C1CC(=O)N(CCc2ccc(F)cc2)C1 (configuration not stated)	–	0.93µM	–	–	–	–
Cc1oc2ncnc(N3CCCCC3)c2c1C(=O)NCC1CCN(Cc2cccc(F)c2)CC1	·	·	–	·	·	–
COC(=O)c1cccnc1-n1c(=O)c2cccnc2n(Cc2ccc([N+](=O)[O-])cc2)c1=O	–	?	–	–	10µM	–
Cc1cccc(Nc2nc(N)c([N+](=O)[O-])c(N3CCCC(C)C3)n2)c1 (configuration not stated)	–	?	–	?	12µM	-77
O=C(Cc1ccc(NC(=O)C2CCCN(C(=O)CCc3ccccc3)C2)cc1)Nc1cccc(C(=O)N2CCCC2)c1 (configuration not stated)	·	·	·	–[8.37 µM]	·	–
CCOC(=O)C1CCN(C(=O)c2ccc3c(c2)C(=O)N(c2ccccc2C)C3=O)CC1	–	–	–	–	?	–
Cc1ccc(NC(=O)C2CCN(C(=O)N3CCOc4ccccc43)CC2)cc1	–	13.1µM	–	–	?	–
SMILES	SARS PLpro yeast	Pf growth 96h	Sm TGR block	HCV inhibitor	Pf growth 48h	HCMV antiviral
CCCCc1nnc(NC(=O)C2CC(=O)N(Cc3ccccc3)C2)s1 (configuration not stated)	?	10µM	–	–	?	–
O=C1NC(=S)SC1=Cc1ccc2c(c1)OCO2	·	·	·	–	·	–
COc1ccc(NC(=O)c2cc3nc(-c4ccc(Cl)c(Cl)c4)cc(C(F)(F)F)n3n2)c(OC)c1	·	·	–	·	·	–
Cc1ccc(-c2cnc(C3CC3)o2)cc1S(=O)(=O)Nc1cccc(C#N)c1	·	·	–	·	·	-83.9
CC(C)C(NC(=O)c1c(F)cccc1F)C(=O)NCCc1ccc(S(N)(=O)=O)cc1 (configuration not stated)	–	–	–	–	–	–
NC(=O)c1cn(C2OC(CO)C(O)C2O)c2ncnc(N)c12 (configuration not stated)	–	0.117µM	–	?	0.104µM	-97.1
O=C(Cc1ccccc1)NCCc1csc2nc(-c3ccc(Cl)cc3)nn12	·	·	–	·	·	–
CCOC(=O)C[n+]1c(C)sc2ccc(OC)cc21	–	?	–	–	?	·
COc1ccc(-c2nn(-c3ccccc3)cc2/C=N/NS(=O)(=O)c2ccccc2)cc1	–	12µM	–	?	?	–
COCCNC(=O)C1CCC(CNS(=O)(=O)c2ccc3c(c2)CC(C)N3C(=O)C2CC2)CC1 (configuration not stated)	–	12µM	–	–	–	–
CON(C)C(=O)CCN(C(=O)OC(C)(C)C)c1ccccc1	–	·	·	–	·	–
CC(=O)Oc1ccccc1N(C(C)=O)S(=O)(=O)c1ccc2ccccc2c1	–	2.3µM	–	–	–	–
Cc1ccc(-c2csc(NC(=S)NC(=O)c3ccco3)n2)cc1	–	?	–	–	–	–
CN(CC(=O)Nc1ccc(Cl)c(Cl)c1)C(=O)C12CC3CC(CC(C3)C1)C2	–	7.38µM	–	?	?	–
CCC(=O)N1CCC2(CC1)Oc1ccc(Cl)cc1C(=O)C21CC(c2ccccc2)=NO1 (configuration not stated)	–	?	–	–	?	–
O=c1[nH]c(C2CCN(S(=O)(=O)c3cccc([N+](=O)[O-])c3)CC2)nc2c1nnn2Cc1ccccc1	–	–	–	–	8.28µM	–
Cn1c(-c2ccc(F)cc2)cnc1NCc1cccc([N+](=O)[O-])c1	–	?	–	–	–	–
CCN(CC(=O)NC(C)(C)C)C(=O)c1ccc2c(c1)S(=O)(=O)c1ccccc1C2=O	–	–	–	–	?	–
CNC(=S)N(CCc1cccc(C)c1)Cc1cc2cc(OC)c(OC)cc2[nH]c1=O	–	–	–	–	–	–
Cc1cccc(N2C(=O)NC(=O)/C(=C/c3ccc([N+](=O)[O-])o3)C2=O)c1	?	–	8.9µM	–	–	·
CCOC(=O)c1ccc(N2CCOCC2)c(NC(=O)c2c(-c3ccccc3)noc2C)c1	–	?	–	?	13µM	–
CCCOc1ccc(/C=N/Nc2ccccc2[N+](=O)[O-])c(O)c1	–	–	–	–	–	?
CC(C)(C)OC(=O)C[C@H]1C/C=C\C[C@@H](CC(=O)NCCO)C(=O)NC[C@@H](c2ccccc2)OC1=O	–	·	·	–	·	–
O=C(C1=C[C@H](c2ccc(Br)cc2)C[C@H](OCCCCO)O1)N1CCN(Cc2ccc3c(c2)OCO3)CC1	–	4.1µM	–	?	1.5µM	·
COC(=O)N/N=C\c1cc(Br)ccc1OCc1ccccc1	–	–	–	10µM	–	–
